PI4K2A block: PI4K2A (human) kinase inhibition; purified PI4K2A, ADP-Glo luminescence, 1 h; active compounds read low; activity change, negative = inhibition, % at 76.9 µM; hit rate 0.13% among 420,000; AID 1346378; in the data active means activity change below about -50%; inconclusive means mostly about -30% to -49%;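 further: -100% = wells without enzyme as full effect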
Target sequence (Q9BTU6 whole entry, looked up): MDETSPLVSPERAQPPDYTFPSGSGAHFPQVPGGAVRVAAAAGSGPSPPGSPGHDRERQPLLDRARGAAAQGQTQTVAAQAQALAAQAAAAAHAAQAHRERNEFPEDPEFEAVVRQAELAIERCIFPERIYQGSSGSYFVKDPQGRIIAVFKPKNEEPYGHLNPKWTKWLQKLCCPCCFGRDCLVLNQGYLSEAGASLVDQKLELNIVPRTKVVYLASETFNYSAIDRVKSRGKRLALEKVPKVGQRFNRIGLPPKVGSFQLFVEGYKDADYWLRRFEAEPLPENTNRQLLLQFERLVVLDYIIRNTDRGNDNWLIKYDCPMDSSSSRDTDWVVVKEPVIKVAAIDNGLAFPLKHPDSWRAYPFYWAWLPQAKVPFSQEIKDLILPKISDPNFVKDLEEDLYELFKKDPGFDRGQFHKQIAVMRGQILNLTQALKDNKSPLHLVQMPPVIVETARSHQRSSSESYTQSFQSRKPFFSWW
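In this quantitative HTS, ADP production by PI4K2A was quantified luminescently after 1 h at ambient temperature; 100 microM adenosine served as plate-quality control.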
KB-3-1 tox: KB-3-1 parental cell cytotoxicity; KB-3-1 viability, CellTiter-Glo ATP luminescence, 72 h; Potency, µM (titrated, usually from 46.1 µM), most hits filed as cytotoxic; hit rate 1.4% among 400,000; further: potency means the concentration at half of the fitted maximal effect; nearly all actives have a fitted effect of over 60% in size
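Multi-concentration cytotoxicity screen in KB-3-1 cells grown in DMEM lacking phenol red with 10% FBS. After 72 h at 37 °C with compound, ATP-dependent luminescence was recorded.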
A549 viability: A549 cytotoxicity, counter-screen for Nrf2 inhibitors. hit rate 0.16% among 390,000. A549 ARE-Fluc cells, CellTiter-Fluor viability, 18-24 h. Potency, µM (highest dose often 46 µM), without a hit: top-dose activity change, negative = cytotoxicity, hits mostly inhibitors. AID 504648; further: potency means the concentration at half of the fitted maximal effect
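Cytotoxicity counterscreen: CellTiter-Fluor fluorescence was measured in A549 ARE_Fluc cells after 18-24 h of compound exposure in a concentration series. The subsequent BugLite luminescent read reports ARE-luciferase activity.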
Giardia kill: Giardia lamblia killing | Giardia lamblia trophozoite viability | activity change, % at 7.66 µM, hits read low | hit rate 0.15% among 340,000; in the data active means activity change below about -80%; inconclusive means between about -30% and that limit;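 further: parasites exposed to compound for two days anaerobically before the ATP read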
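Killing of trophozoites was scored by loss of ATP luminescence after a 48 hrs anaerobic exposure to compounds at 37 deg C, using 100 cells per well.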
KB-V1 cytotox: KB-V1 MDR subline cytotoxicity; AID 1347076; Potency, µM (titrated, usually from 46.1 µM), usual class: cytotoxic; KB-V1 MDR cells viability, CellTiter-Glo, 72 h; hit rate 3.4% among 400,000; further: potency means the concentration at half of the fitted maximal effect; nearly all actives have a fitted effect of over 60% in size
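Compound-treated KB-V1 multidrug-resistant cells, 72 h, 37 degrees C; viability by CellTiter-Glo. Fitted qHTS curves give the values.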
Nrf2 block: inhibitors of Nrf2 signaling | A549 ARE-Fluc reporter, luciferase luminescence, 18-24 h | Potency, µM (highest dose often 46 µM), for inactives: at the top dose activity change, negative = inhibition, most hits filed as inhibitors | hit rate 2.1% among 360,000 | AID 504444; further: potency means the concentration at half of the fitted maximal effect; nearly all actives have a fitted effect of over 60% in size
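Nrf2 function is reported as luminescence of an ARE-controlled luciferase in A549 cells. Compounds were tested at several concentrations, and a CellTiter-Fluor read on the same wells flagged cytotoxicity.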
* hit, by the source's call; i = inactive; ? = inconclusive; . = no result shown. Shown are actives, neighbours in structure and some others; about 5.7% of the full set was active somewhere. Unless noted, the call rests on the fitted dose curve; in most records, active means well fitted curve in the direction sought with a large enough effect; inconclusive means small, poorly fitted or top-dose-only effect, or another doubt; inactive means no such curve, though single readings can be large; an effect the other way counts as inactive or inconclusive. Unless noted, on the % scale 0 is the no-effect control and ±100 the full control effect.

SMILES	PI4K2A block	KB-3-1 tox	A549 viability	Giardia kill	KB-V1 cytotox	Nrf2 block
Brc1ccc(-c2csc(N3CCNCC3)n2)cc1	-6	.	.	.	.	.
Cc1cc(C)n(-c2ccc(C(=O)Nc3ccc(S(=O)(=O)NCc4ccco4)cc3)cc2)n1	-13	?	?	18	i	26µM*
O=C(CSc1nc2ccccc2c(=O)n1CCCN1CCOCC1)NC12CC3CC(CC(C3)C1)C2	-2	i	-8%	-12	9.2µM*	-3%
Cc1ccc(Cn2ncc3c(N4CCN(c5ccccc5C)CC4)ncnc32)cc1	-9	?	?	13	?	21µM*
C=C1CC2C(=O)N(Cc3cc(OC)ccc3OC)C(C(=O)OCC)C1N2C (centres undefined)	.	.	-1%	21	.	19%
O=c1[nH]c2c(-c3nc(-c4ccc(Cl)cc4)cs3)c(O)cn2c2ccccc12	.	?	.	.	i	.
Cc1ccc2nc(SCC(=O)NC3CCCc4ccccc43)[nH]c2c1 (centres undefined)	-2	?	1%	-17	15µM*	?
CCCCCCCCCCn1ccc(=N)cc1	-2	2.3µM*	-28%	2	?	15µM*
Cc1ccc(/C=N\NC(=O)c2ccc(Cn3cc(Br)c([N+](=O)[O-])n3)o2)o1	4	?	-3%	-12	i	?
Cc1onc(-c2c(F)cccc2Cl)c1C(=O)Nc1cccc2nsnc12	-6	18µM*	9%	-13	18µM*	?
COC(=O)[C@@]12C[C@@H](CC(=O)NCc3ccc(C)o3)C(=O)N(Cc3ccccc3)C1=CCC(C)(C)C2	4	i	.	.	18µM*	.
Cc1cccc(C)c1NC(=O)C(Cl)=C(Cl)Cl	3	18µM*	1%	37	?	26%
Cc1ccc(NC(=O)CSc2nc3ccccc3nc2N2CCCC2)cc1	-1	18µM*	-3%	-8	?	7%
O=C(NCC1CCCO1)c1cc2n(n1)C(C(F)(F)F)CC(c1ccc(F)cc1)N2 (centres undefined)	-23	i	-3%	-1	21µM*	?
CCc1ccc(NC(=O)Cn2ccn(-c3ccc(C)c(C)c3)c(=O)c2=O)cc1	-4	.	11%	.	.	?
Cc1cccc(NC(=O)C2CCN(S(=O)(=O)c3ccc4[nH]c5c(c4c3)CCCCC5)CC2)c1	-5	?	-6%	.	i	-12%
CCOC(=O)C1CCCN(C(=O)c2cc(-c3ccc(C)cc3)nc3ccccc23)C1 (centres undefined)	2	i	1%	-20	12µM*	2%
COc1ccc(OC)c(C2=CC(=O)C[C@H](c3ccc(F)cc3)C2)c1	12	i	.	.	i	.
OC(COCc1ccccc1)Cn1cnc2ccccc21 (centres undefined)	4	i	12%	-9	16µM*	.
Cc1ccccc1OCC(=O)N(Cc1ccc(N(C)C)cc1)CC1CCCO1 (centres undefined)	-2	.	1%	.	.	-24%
COc1ccc2c(c1)c(C(=O)CN1CCN(C(=O)c3ccco3)CC1)c(C)n2C	2	i	-20%	47	23µM*	-8%
O=C(NCc1ccccc1)c1ccc(-c2ccc(F)cc2)o1	5	i	-4%	-4	18µM*	22%
Cc1cccc(Nc2nc(N)c([N+](=O)[O-])c(N3CCN(C)CC3)n2)c1	-1	i	0%	35	?	5%
O=C(CCl)N1CCN2C(=O)c3ccccc3C12c1ccc(Cl)cc1 (centres undefined)	0	?	1%	-16	?	-18%
C=C(C)CN=C1SC(C(=O)Nc2sc3c(c2C(=O)OC)CCC3)C(N)=C1C(N)=O (centres undefined)	2	?	-9%	8	9.2µM*	-5%
SMILES	PI4K2A block	KB-3-1 tox	A549 viability	Giardia kill	KB-V1 cytotox	Nrf2 block
Clc1ccc(-c2cnc(Oc3ccccc3)nc2)cc1	-3	i	9%	-8	i	?
CCCn1c(/C=N/Nc2nc3ccccc3[nH]2)nc2ccccc21	-2	i	?	8	?	15µM*
O=C(c1ccc(Cl)cc1)N1CCN(S(=O)(=O)/C=C/c2ccccc2)CC1	-2	23µM*	-1%	-28	i	?
CN(Cc1ccccc1)C(=O)c1ccc(NC(=O)Cc2cccc(NC(=O)C3CCCN(C(=O)CCc4ccccc4)C3)c2)cc1 (centres undefined)	-1	i	-11%	-7	i	21µM*
O=C(NCCN1CCC(Cc2ccccc2)CC1)C1CCCN(S(=O)(=O)c2ccc(Cl)s2)C1 (centres undefined)	2	.	.	.	.	.
CCN1c2ccccc2-c2nc(SCC(=O)Nc3c(C)cc(C)cc3C)ncc2S1(=O)=O	-1	10µM*	?	.	4.6µM*	0%
O=C1c2cccc3c(Nc4ccccc4Cl)c([N+](=O)[O-])cc(c23)C(=O)N1CCO	2	i	.	5	i	13µM*
Cn1c2c(c(=O)n(C)c1=O)C(C(F)(F)F)(C(F)(F)F)N=C(c1ccccc1Cl)N2	-3	?	-2%	-8	?	-18%
Cc1ccc2c(C(=O)N3CCN(c4ccccc4)CC3)cc(-c3cccnc3)nc2c1C	-11	i	?	-15	i	21µM*
COc1ccc(Nc2ncnc3c2nc2n3CCCC2)cc1Cl	2	.	-2%	.	.	?
Cc1ccc(S(=O)(=O)N2CCCCC2)cc1NCC(=O)Nc1ccc(Br)cc1F	1	3.3µM*	.	.	?	.
Cc1nn(-c2ccccc2)c(C)c1NC(=O)COc1ccc(C#N)cc1	-5	i	1%	-5	18µM*	-6%
Cc1ncoc1C(=O)Nc1ccc2c(c1)OCCO2	?	?	4%	10	i	?
CC(C)CC(N)c1csc(NC(=O)c2cc(C(C)(C)C)nn2Cc2ccccc2)n1 (centres undefined)	-1	?	.	.	18µM*	.
C#CCNC(=O)C[C@H]1C[C@@]2(C(=O)OC)C(=C[C@H](C(C)C)O[C@@H]2C2CC2)N(CCCCCCCC)C1=O	-1	.	.	.	.	.
CCCC[C@H]1C2CC(OC(=O)NCCCc3ccccc3)C(C2)[C@H]2CCCCN21 (some centres undefined)	-3	.	.	.	.	.
CC(=O)c1cc(-c2ccc3nonc3c2)c(=O)n2c1CCC2	-7	.	.	.	.	.
CCC(NC(=O)NCc1ccccc1)(C(F)(F)F)C(F)(F)F	2	i	1%	-19	i	5%
Cc1c(NC2(C#N)CCCC2)c(=O)n(-c2ccccc2)n1C	-4	i	2%	?	i	8%
COc1ccc(C)cc1NC(=O)c1nnn(Cc2cccc(F)c2)c1N	4	?	3%	36	i	-11%
